# Measured values taken from PubChem BioAssay.
# For some assays here: Measured potencies and affinities stand elsewhere. Activity calls are given as the source filed them.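 The calls were made as follows, unless noted: active = thallium flux through the channel raised or lowered by more than 3 SD from vehicle-only wells, actives on both sides; inactive = the rest.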
# Key:
# [1] = signal quenchers or enhancers, Cy5 substrate/SSB – biochemical, NIH Clinical Collection, E. coli SSB, artefact control for HCV NS3 helicase inhibitor project (AID 743268; call rule not given here); details: Cy5-oligo bound E. coli SSB, fluorescence interference
# [2] = tested on: Hepatitis C virus NS3 helicase; assay: blockers of NS3h binding to DNA – biochemical, fluorescence polarization, NIH Clinical Collection, primary screen (AID 743270; call rule not given here); details: NS3 helicase binding to Cy5-dT15 DNA, stronger effect = higher value, concentration not given here
# [3] = biological target: Single-stranded DNA-binding protein (Escherichia coli (strain K12)) (UniProt P0AGE0); assay: SSB-ssDNA binding inhibitors – biochemical, fluorescence polarization, NIH Clinical Collection, counter-screen for HCV NS3 helicase inhibitor project (AID 743271; in the data active = inhibition above about 28%); details: E. coli SSB-DNA binding, stronger effect = higher value, concentration not given here
# [4] = compounds distorting NS3 helicase fluorescence signal – biochemical, NIH Clinical Collection, artefact control for HCV NS3 helicase inhibitor project (AID 743272; call rule not given here;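 also: HCV NS3 helicase with a Cy5 labelled single stranded DNA probe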); details: fluorescence interference counterscreen, HCV NS3 helicase assay; stronger effect = lower value
# [5] = biological target: Calcium-activated potassium channel subunit alpha-1 (Homo sapiens) + Leucine-rich repeat-containing protein 26 (Homo sapiens) (UniProt Q12791+Q2I0M4); assay: BK channel mutant inhibitors and activators – cell-based, U2OS BacMam, thallium flux, beta subunits, selectivity assay, profiling panel (AID 1259406); details: U2OS BacMam BK variants, F380Y/Slo1WT/gamma1, at 30 µM;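 also: initial slope of Thallos dye fluorescence rise after thallium is added; log ratio against the mean of 0.3% DMSO vehicle wells on the same plate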
# Calcium-activated potassium channel subunit alpha-1 (Homo sapiens) + Leucine-rich repeat-containing protein 26 (Homo sapiens), sequence (Q2I0M4 whole entry, looked up, one chain of several): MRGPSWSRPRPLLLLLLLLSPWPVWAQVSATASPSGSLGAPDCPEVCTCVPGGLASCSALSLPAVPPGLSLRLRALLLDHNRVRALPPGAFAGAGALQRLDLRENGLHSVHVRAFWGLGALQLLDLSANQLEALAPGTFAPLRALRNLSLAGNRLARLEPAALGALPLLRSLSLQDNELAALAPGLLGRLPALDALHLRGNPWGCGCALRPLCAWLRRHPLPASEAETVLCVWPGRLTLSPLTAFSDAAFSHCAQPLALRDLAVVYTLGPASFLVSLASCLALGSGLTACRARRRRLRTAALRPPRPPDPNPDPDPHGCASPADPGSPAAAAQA
# [6] = tested on: R275C; assay: as above; details: U2OS BacMam BK variants, at 30 µM
# [7] = tested on: R275C/beta1; assay: as above; details: U2OS BacMam BK variants, at 30 µM
# [8] = tested on: R275C/beta2Delta; assay: as above; details: U2OS BacMam BK variants, at 30 µM
# [9] = tested on: R275C/beta4; assay: as above; details: U2OS BacMam BK variants, at 30 µM
# [10] = tested on: R275C/Slo1WT/beta2; assay: as above; details: U2OS BacMam BK variants, at 30 µM
# [11] = blockers of polyQ-driven CASP3 activation – cell-based (AID 1583); details: polyglutamine-induced caspase-3 activation, cell assay; stronger effect = higher value; concentration not given here
# [12] = yeast 75Q aggregation reduction – 75Q-TubU reporter (AID 1593); details: Yeast 75Q polyglutamine aggregation reporter
# [13] = restoration of touch response, mutant HTT neurons – whole organism, C. elegans mechanosensory neurons, N-terminal huntingtin (AID 1599); details: C. elegans polyQ-huntingtin mechanosensory neurons, stronger effect = higher value
# [14] = blockers of cytochrome c efflux from mitochondria – biochemical, purified mitochondria (AID 1603); details: stronger effect = lower value;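 also: mouse liver mitochondria challenged with calcium chloride; signal normalized to the plate average as 100%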
# [15] = polyglutamine aggregate formation blockers (AID 1604); details: polyglutamine-induced protein aggregation inhibition assay; stronger effect = higher value; tested at 2.5 µM
# [16] = glutamate transport activators, MN-1 cells, MN-1 cell line (AID 1612); details: MN-1 motor neuron cells, stronger effect = higher value;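 also: tested at 1 µM final; 0% = mean of DMSO vehicle wells on each plate; positive means more glutamate uptake than control and negative means less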
# [17] = 75Q-TubH aggregate inhibition, S. cerevisiae, yeast (AID 1616); details: S. cerevisiae 75Q-TubH polyglutamine aggregation suppression; stronger effect = higher value
# [18] = growth inhibition, single agent or in combination, cell-based, chromothripsis tumors, cisplatin or BGB combos (AID 1671449; in the data active = inhibition above about 80%;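 also: cells exposed for 96 hours; 0% = vehicle DMSO and 100% = killing by high DMSO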); details: LFS_MB_P medulloblastoma cells
# [19] = growth inhibition, single agent and combos, cell-based, chromothripsis tumors, cisplatin or BGB combos (AID 1671450; in the data active = inhibition above about 80%;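 also: cells exposed to compound for four days; 0% = vehicle DMSO and 100% = cell killing by high DMSO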); details: HDN33 neuroblastoma cells, stronger effect = higher value
# [20] = growth inhibition, single agents and combos, HTB85, cell-based, BGB or cisplatin IC20 combos, synergistic combos for chromothripsis tumors (AID 1671453; in the data active = inhibition above about 80%;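 also: cells exposed for 96 hours before readout; 0% = vehicle DMSO and 100% = high DMSO killing control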); details: HTB85 osteosarcoma cells, drug combinations, stronger effect = higher value
compound,measurement,setting,value
Oc1ccc(/C=C/c2cc(O)cc(O)c2)cc1,fluorescence ratio,[1],0.95 (inactive)
same,inhibition,[2],-2.84% (inactive)
same,inhibition,[3],-2.76% (inactive)
same,fluorescence ratio,[4],0.93 (inactive)
same,log fold change Tl+ flux,[5],0.0893 (inactive)
same,log fold change Tl+ flux,[6],0.00518 (inactive)
same,log fold change Tl+ flux,[7],0.139 (active)
same,log fold change Tl+ flux,[8],0.139 (active)
same,log fold change Tl+ flux,[9],0.092 (active)
same,log fold change Tl+ flux,[10],0.0308 (inactive)
Cc1noc(NS(=O)(=O)c2ccc(N)cc2)c1C,inhibition,[11],16.5%
same,score,[12],1.57
same,rescue above control,[13],-13
same,cytochrome c release ratio,[14],0.89
same,inhibition of aggregation,[15],1.83%
same,glutamate uptake change,[16],-4.32%
same,aggregation suppression score,[17],1.13
same,log fold change Tl+ flux,[5],0.0135 (inactive)
same,log fold change Tl+ flux,[6],-0.023 (inactive)
same,log fold change Tl+ flux,[7],-0.0138 (inactive)
same,log fold change Tl+ flux,[8],0.00261 (inactive)
same,log fold change Tl+ flux,[9],-0.0229 (inactive)
same,log fold change Tl+ flux,[10],-0.0743 (inactive)
CCCCCN=C(N)N/N=C/c1c[nH]c2ccc(OC)cc12,fluorescence ratio,[1],0.7 (active)
same,inhibition,[2],8.32% (inactive)
same,inhibition,[3],7.6% (inactive)
same,fluorescence ratio,[4],0.88 (inactive)
Clc1cccc(Cl)c1NC1=NCCN1,inhibition,[11],5.5%
same,score,[12],1.4
same,rescue above control,[13],13.6
same,cytochrome c release ratio,[14],1.31
same,inhibition of aggregation,[15],86.9%
same,glutamate uptake change,[16],13.8%
same,aggregation suppression score,[17],1.85
same,fluorescence ratio,[1],1.05 (inactive)
same,inhibition,[2],-2.77% (inactive)
same,inhibition,[3],-2.41% (inactive)
same,fluorescence ratio,[4],1.02 (inactive)
same,log fold change Tl+ flux,[5],0.0127 (inactive)
same,log fold change Tl+ flux,[6],-0.0635 (inactive)
same,log fold change Tl+ flux,[7],0.000941 (inactive)
same,log fold change Tl+ flux,[8],-0.00732 (inactive)
same,log fold change Tl+ flux,[9],0.0373 (inactive)
same,log fold change Tl+ flux,[10],0.0101 (inactive)
CN(C)CCCN1c2ccccc2CCc2ccc(Cl)cc21,inhibition,[11],-18.9%
same,score,[12],0.98
same,cytochrome c release ratio,[14],1.15
same,inhibition of aggregation,[15],66.7%
same,glutamate uptake change,[16],6.78%
same,aggregation suppression score,[17],0.939
same,fluorescence ratio,[1],1 (inactive)
same,inhibition,[2],-3.18% (inactive)
same,inhibition,[3],0.29% (inactive)
same,fluorescence ratio,[4],1 (inactive)
same,log fold change Tl+ flux,[5],-0.0105 (inactive)
same,log fold change Tl+ flux,[6],0.0284 (inactive)
same,log fold change Tl+ flux,[7],0.00748 (inactive)
same,log fold change Tl+ flux,[8],-0.0594 (inactive)
same,log fold change Tl+ flux,[9],0.278 (active)
same,log fold change Tl+ flux,[10],-0.0809 (inactive)
c1ccc([C@H]2CN3CCSC3=N2)cc1,inhibition,[11],60.8%
same,score,[12],1.41
same,rescue above control,[13],-9.67
same,cytochrome c release ratio,[14],0.88
same,inhibition of aggregation,[15],72.2%
same,glutamate uptake change,[16],4.54%
same,aggregation suppression score,[17],1.54
CCN(CC)CCCC(C)Nc1c2ccc(Cl)cc2nc2ccc(OC)cc12 (configuration not stated),inhibition,[11],-263%
same,score,[12],0.79
same,rescue above control,[13],26.7
same,cytochrome c release ratio,[14],1.44
same,inhibition of aggregation,[15],77.3%
same,glutamate uptake change,[16],2.03%
same,aggregation suppression score,[17],1.04
same,inhibition,"[18]; at 0.5 µM, stronger effect = higher value",-9.53% (inactive)
same,inhibition,"[18]; measured here: combination with BGB IC20, at 0.005 µM",13.9%
same,inhibition,"[18]; measured here: combination with BGB IC40, at 0.005 µM",18.9%
same,inhibition,"[18]; measured here: combination with BGB IC40, at 0.05 µM",6.94%
same,inhibition,"[18]; measured here: combination with cisplatin, at 0.5 µM, stronger effect = higher value",-29.9%
same,inhibition,"[18]; measured here: combination with cisplatin, at 5 µM, stronger effect = higher value",113%
same,inhibition,"[19]; BGB combo, at 5 µM",99.8%
same,inhibition,[19]; at 0.5 µM,-12.9% (inactive)
same,inhibition,"[19]; cisplatin combo, at 5 µM",99.8%
same,inhibition,"[19]; measured here: with BGB IC20 combination, at 0.5 µM",-9.01%
same,inhibition,"[19]; measured here: with cisplatin IC20 combination, at 0.5 µM",-29.7%
same,inhibition,"[19]; single agent, at 5 µM",99.8%
same,inhibition,[20]; at 0.5 µM,-23.3% (inactive)
same,inhibition,"[20]; measured here: with BGB IC20, at 0.5 µM",-27.3%
same,inhibition,"[20]; measured here: with BGB IC20, at 5 µM",99.8%
same,inhibition,"[20]; measured here: with cisplatin IC20, at 0.5 µM",-38%
same,inhibition,"[20]; measured here: with cisplatin IC20, at 5 µM",99.9%
same,inhibition,"[20]; single agent, at 5 µM",99.9%
O=C1CCC(N2C(=O)c3ccccc3C2=O)C(=O)N1 (configuration not stated),inhibition,[11],8.81%
same,score,[12],1.27
same,rescue above control,[13],21.9
same,cytochrome c release ratio,[14],1.09
same,inhibition of aggregation,[15],81%
same,glutamate uptake change,[16],-12.1%
same,aggregation suppression score,[17],1.48
same,fluorescence ratio,[1],1.04 (inactive)
same,inhibition,[2],-1.36% (inactive)
same,inhibition,[3],-1.24% (inactive)
same,fluorescence ratio,[4],0.99 (inactive)
same,log fold change Tl+ flux,[5],-0.00962 (inactive)
same,log fold change Tl+ flux,[6],0.0291 (inactive)
same,log fold change Tl+ flux,[7],-0.0697 (inactive)
same,log fold change Tl+ flux,[8],0.0347 (inactive)
same,log fold change Tl+ flux,[9],-0.108 (inactive)
same,log fold change Tl+ flux,[10],-0.0685 (inactive)
c1ccc(CC2=NCCN2)cc1,inhibition,[11],7.62%
same,score,[12],1.26
same,rescue above control,[13],-6.48
same,cytochrome c release ratio,[14],1.14
same,inhibition of aggregation,[15],87%
same,glutamate uptake change,[16],1.58%
same,aggregation suppression score,[17],1.3
same,fluorescence ratio,[1],1.05 (inactive)
same,inhibition,[2],-2.27% (inactive)
same,inhibition,[3],-0.48% (inactive)
same,fluorescence ratio,[4],1.01 (inactive)
same,log fold change Tl+ flux,[5],-0.0313 (inactive)
same,log fold change Tl+ flux,[6],-0.0482 (inactive)
same,log fold change Tl+ flux,[7],0.0322 (inactive)
same,log fold change Tl+ flux,[8],-0.00877 (inactive)
same,log fold change Tl+ flux,[9],0.0215 (inactive)
same,log fold change Tl+ flux,[10],0.0521 (inactive)
CCN(CCO)CCCC(C)Nc1ccnc2cc(Cl)ccc12 (configuration not stated),inhibition,[11],-6.7%
same,score,[12],1.54
same,rescue above control,[13],-3.82
same,cytochrome c release ratio,[14],0.8
same,inhibition of aggregation,[15],27.4%
same,glutamate uptake change,[16],0%
same,aggregation suppression score,[17],1.3
CCN(Cc1ccncc1)C(=O)C(CO)c1ccccc1 (configuration not stated),inhibition,[11],24.2%
same,score,[12],1.22
same,rescue above control,[13],-3.59
same,cytochrome c release ratio,[14],1.14
same,inhibition of aggregation,[15],87%
same,glutamate uptake change,[16],-2.09%
same,aggregation suppression score,[17],1.36
same,fluorescence ratio,[1],1.06 (inactive)
same,inhibition,[2],-2.27% (inactive)
same,inhibition,[3],-5.05% (inactive)
same,fluorescence ratio,[4],1.03 (inactive)
same,log fold change Tl+ flux,[5],0.00211 (inactive)
same,log fold change Tl+ flux,[6],-0.035 (inactive)
same,log fold change Tl+ flux,[7],0.0151 (inactive)
same,log fold change Tl+ flux,[8],0.0198 (inactive)
same,log fold change Tl+ flux,[9],0.0153 (inactive)
same,log fold change Tl+ flux,[10],0.0191 (inactive)
CC(=O)CC(c1ccccc1)c1c(O)c2ccccc2oc1=O (configuration not stated),inhibition,[11],17%
same,score,[12],0.72
same,rescue above control,[13],-6.3
same,cytochrome c release ratio,[14],1.4
same,inhibition of aggregation,[15],68.5%
same,glutamate uptake change,[16],-2.55%
same,aggregation suppression score,[17],0.635
same,fluorescence ratio,[1],1 (inactive)
same,inhibition,[2],-2.27% (inactive)
same,inhibition,[3],-3.53% (inactive)
same,fluorescence ratio,[4],0.99 (inactive)
same,log fold change Tl+ flux,[5],-0.00524 (inactive)
same,log fold change Tl+ flux,[6],0.00879 (inactive)
same,log fold change Tl+ flux,[7],-0.0262 (inactive)
same,log fold change Tl+ flux,[8],0.0436 (inactive)
same,log fold change Tl+ flux,[9],-0.00201 (inactive)
same,log fold change Tl+ flux,[10],0.0306 (inactive)
